Assay [1] is described as follows: compound effects on lung adenocarcinoma cell viability – A549, calcein-AM fluorescence, 48 h, basal, profiling panel (AID 1162). Further: test concentration not given here. Particulars: higher = more signal.
Assay [2] is described as follows: compound effects on differentiated 3T3-L1 adipocyte viability – cell-based, 3T3-L1 adipocytes, calcein-AM fluorescence, 48 h, basal, profiling panel (AID 1163). Further: test concentration not given here. Particulars: 3T3-L1 adipocytes viability, higher = more signal.
The nature of assay [3]: compound effects on hepatocellular carcinoma cell viability – HepG2, calcein-AM fluorescence, 48 h, basal, profiling panel (AID 1164). Further: test concentration not given here. To be noted: higher = more signal.
The nature of assay [4]: compound effects on multiple myeloma cell viability – MM1S, calcein-AM fluorescence, 48 h, basal, profiling panel (AID 1165).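 Further: viability of MM1S multiple myeloma cells under basal unstimulated conditions; test concentration not given here.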 Particulars: higher = more signal.
Assay [5] in a line: calcein-AM signal in unstimulated myeloma cells – cell-based, calcein-AM fluorescence, 48 h, PK04 Diversity Set, profiling panel (AID 1166).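 Further: cells grown under basal conditions without added stimulus; test concentration not given here.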 Particulars: RPMI8226 myeloma viability, higher = more signal.
Assay [6] can be described thus: JC-1 mitochondrial signal, unstimulated HepG2 cells – cell-based, JC-1 fluorescence, 24 h, 100 nL compound, profiling panel (AID 1167). Further: test concentration not given here. To be noted: HepG2 mitochondrial potential, higher = more signal.
Assay [7] in a line: JC-1 mitochondrial signal, unstimulated adipocytes – cell-based, JC-1 fluorescence, 3T3-L1 adipocytes, 24 h, 100 nL compound, profiling panel (AID 1168). Further: test concentration not given here. Particulars: JC-1 mitochondrial fluorescence, higher = more signal, called active from +8 up or from −8 down.
A short description of assay [8]: JC-1 mitochondrial signal, unstimulated myeloma cells – cell-based, JC-1 fluorescence, RPMI8226, 24 h, 100 nL compound, profiling panel (AID 1169). Further: test concentration not given here. To be noted: JC-1 mitochondrial potential fluorescence, higher = more signal.
A short description of assay [9]: JC-1 mitochondrial signal, unstimulated MM1S myeloma – cell-based, JC-1 fluorescence, 24 h, 100 nL compound, profiling panel (AID 1170). Further: test concentration not given here. Particulars: MM1S mitochondrial potential, higher = more signal.
The nature of assay [10]: resazurin metabolic signal in A549 cells – cell-based, resazurin fluorescence, 24 h, PK04 Diversity Set, profiling panel (AID 1171). Further: test concentration not given here. To be noted: A549 viability, higher = more signal, called active from +8 up or from −8 down. On the technique in general: Alamar Blue is a resazurin reagent that responds to reducing activity.
Assay [11] can be described thus: resazurin metabolic signal in HepG2 cells – cell-based, resazurin fluorescence, 24 h, PK04 Diversity Set, profiling panel (AID 1172). Further: test concentration not given here. To be noted: HepG2 viability, higher = more signal.
The nature of assay [12]: budding yeast growth changes without added modifier – OD600, strain BY4716, 24 h, basal condition, primary screen (AID 1173). Particulars: S. cerevisiae BY4716 growth, OD600, 24 h; higher = more signal, called active from +8 up or from −8 down.
Assay [13] in a line: viability profiling in MM1S myeloma cells – cell-based, resazurin fluorescence, basal, 24 h, PK04 Diversity Set, profiling panel (AID 1174). Further: test concentration not given here. Particulars: higher = more signal, called active from +8 up or from −8 down.
The target of assay [14] is Dihydroorotate dehydrogenase (quinone), mitochondrial (Plasmodium falciparum (isolate 3D7)) (UniProt Q08210). The assay can be described thus: inhibition of P. falciparum DHODH – biochemical, C-terminal His tag, absorbance 600 nm, primary screen (AID 1175).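 Further: recombinant parasite enzyme with a five histidine tag at its C terminus; test concentration not given here.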 To be noted: PfDHODH enzyme, DCIP absorbance 600 nm; higher = more signal, called active from +8 up or from −8 down.

A short description of assay [15]: inhibition of PAO1 biofilm formation – strain PAO1, LB-PBS medium, absorbance 600 nm, primary screen (AID 1176). Further: test concentration not given here. Particulars: P. aeruginosa PAO1 growth/biofilm, A600, 12 h; higher = more signal.
Assay [16] in a line: growth modulation of vineyard yeast isolate – strain RM11-1a, OD600, basal, 24 h, primary screen (AID 1177).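 Further: cultures grown under basal conditions with no added stressor; test concentration not given here.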 To be noted: S. cerevisiae RM11-1a growth, OD600, 24 h; higher = more signal, called active from +8 up or from −8 down.
Assay [17] in a line: growth of efflux-deficient E. coli DRC39 – strain DRC39, OD650, 24 h, E. coli filamentation inducers, primary screen (AID 1178).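 Further: growth measured as culture turbidity by optical density at 650 nm; test concentration not given here.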 To be noted: E. coli DRC39 acrAB, higher = more signal, called active from +8 up or from −8 down.
Assay [18] in a line: growth of efflux-deficient E. coli DRC39 – strain DRC39, OD650, 48 h, E. coli filamentation inducers, primary screen (AID 1179).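 Further: screen aims at cell division blockers that make cells filament.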 To be noted: E. coli DRC39 delta-acrAB growth, higher = more signal, called active from +8 up or from −8 down.
Assay [19] can be described thus: viability profiling in RPMI8226 myeloma cells – cell-based, resazurin fluorescence, basal, 24 h, PK04 Diversity Set, profiling panel (AID 1180).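 Further: RPMI8826 multiple myeloma cell line at 5000 cells per well; test concentration not given here.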 To be noted: higher = more signal.
Assay [20] has as its target E3 ubiquitin-protein ligase XIAP (Homo sapiens) (UniProt P98170). The assay can be described thus: small molecules binding XIAP protein – biophysical, small-molecule microarray, fluorescence 635 nm, primary screen (AID 1181).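 Further: score merges 667 nm emission and signal to noise over triplicate slides.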 To be noted: higher = more signal.

SMILES strings stand for the structures. Active and inactive are the calls of the source. Unless noted, how the calls were made is not given here.

Sequence of E3 ubiquitin-protein ligase XIAP (Homo sapiens) (P98170 whole entry, looked up): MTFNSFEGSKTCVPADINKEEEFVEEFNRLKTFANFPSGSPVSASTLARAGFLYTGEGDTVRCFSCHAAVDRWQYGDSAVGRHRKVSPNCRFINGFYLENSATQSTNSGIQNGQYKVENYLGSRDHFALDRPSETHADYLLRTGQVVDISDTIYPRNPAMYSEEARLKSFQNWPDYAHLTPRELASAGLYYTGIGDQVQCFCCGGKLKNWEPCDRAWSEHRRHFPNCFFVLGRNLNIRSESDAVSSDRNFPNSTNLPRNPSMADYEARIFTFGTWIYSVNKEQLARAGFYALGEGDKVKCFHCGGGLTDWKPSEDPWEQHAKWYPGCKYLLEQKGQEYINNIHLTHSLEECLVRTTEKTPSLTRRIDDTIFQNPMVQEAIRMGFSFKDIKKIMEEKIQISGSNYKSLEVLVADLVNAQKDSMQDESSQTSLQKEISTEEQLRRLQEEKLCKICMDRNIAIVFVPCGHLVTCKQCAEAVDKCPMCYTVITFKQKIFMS
Sequence of Dihydroorotate dehydrogenase (quinone), mitochondrial (Plasmodium falciparum (isolate 3D7)) (Q08210 whole entry, looked up): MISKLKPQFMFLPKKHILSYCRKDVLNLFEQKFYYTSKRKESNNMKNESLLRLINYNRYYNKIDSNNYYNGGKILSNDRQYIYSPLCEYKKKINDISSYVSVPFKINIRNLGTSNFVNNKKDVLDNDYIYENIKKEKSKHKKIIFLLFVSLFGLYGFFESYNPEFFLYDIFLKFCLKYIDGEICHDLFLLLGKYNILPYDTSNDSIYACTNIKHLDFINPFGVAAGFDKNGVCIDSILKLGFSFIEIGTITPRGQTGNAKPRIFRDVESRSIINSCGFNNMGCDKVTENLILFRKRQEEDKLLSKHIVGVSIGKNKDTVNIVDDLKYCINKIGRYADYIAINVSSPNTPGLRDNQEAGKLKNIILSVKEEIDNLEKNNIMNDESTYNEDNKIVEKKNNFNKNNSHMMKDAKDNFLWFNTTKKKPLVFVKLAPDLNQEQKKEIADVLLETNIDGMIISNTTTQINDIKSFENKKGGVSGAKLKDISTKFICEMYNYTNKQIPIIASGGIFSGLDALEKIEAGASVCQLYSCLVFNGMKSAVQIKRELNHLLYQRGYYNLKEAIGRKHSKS

For the compound `OCCCc1cc[n+](Cc2cc3c(cc2Br)OCO3)cc1`, the z-score is -0.322 in assay [1]; 0.504 in assay [2]; -0.325 in assay [3]; 0.4 in assay [4]; -0.419 in assay [5]; 0.138 in assay [6]. The z-score in assay [7] is 0.506 (inactive); in assay [8] it was -0.437; in [9] it was 1.39; in assay [10] it was -0.298 (inactive); in assay [11], -0.0125; in assay [12] it was -0.486 (inactive). In addition, the z-score is 0.463 (inactive) in assay [13]; -0.653 (inactive) in assay [15]; -0.126 (inactive) in [16]; 0.311 (inactive) in [17]; -0.0111 (inactive) in [18]; 0.275 in assay [19]. The results for the composite z-score in assay [14] and in assay [20] were -0.22 (inactive) and -0.0931, respectively.

For the compound `CC(C)(C)OC(=O)CC[C@@]1(C(N)=O)N=C(c2ccc(OCCCO)cc2)O[C@@H]1c1ccccc1CN=[N+]=[N-]`, the z-score in [1] was 0.105; in assay [2], -0.288; in assay [3] it was 0.886; in [4], 0.0855; in assay [5] it was 0.116; in assay [6] it was -1.08. Moreover, the z-score in assay [7] is -0.216 (inactive); in [8] it was 0.698; in assay [9] it was -0.829; in [10], 0.112 (inactive); in assay [11], 0.372; in [12], -0.0901 (inactive). In addition, the z-score was -0.599 (inactive) in assay [13]; 0.122 (inactive) in assay [15]; 0.0861 (inactive) in assay [16]; -0.0622 (inactive) in assay [17]; 0.131 (inactive) in assay [18]; -0.17 in [19]. Moreover, the figures for the composite z-score in [14] and in [20] were -1 (inactive) and 0.119, respectively.

Consider `C[C@@]1([C@@H](NS(=O)(=O)c2cccc3cccnc23)c2ccc(-c3ccccc3)cc2)C[C@H]1C1CCCCC1`, for which the z-score was -1 in assay [1]; -0.516 in assay [2]; -1.04 in assay [3]; -1.28 in assay [4]; -1.08 in assay [5]; -1.46 in assay [6]. Besides, the z-score in assay [7] was -0.399 (inactive); in [8], 0.698; in [9], -1.72; in assay [10], -0.892 (inactive); in assay [11], -0.901; in assay [12] it was 0.944 (inactive). Besides, the z-score in assay [13] was -2.58 (inactive); in assay [15], -0.0982 (inactive); in [16] it was 0.368 (inactive); in assay [17], -0.893 (inactive); in [18], -0.882 (inactive); in assay [19] it was -0.678. The composite z-score in assay [14] was -0.554 (inactive); in [20] it was 0.553.

With `O=C1C2C=CC(C(O)c3ccccn3)N(Nc3ccc([N+](=O)[O-])cc3)C2C(=O)N1c1ccccc1` (stereo not given), the z-score in assay [1] is -0.264; in [2], -0.723; in [3] it was 0.19; in assay [4] it was -0.416; in assay [5] it was -0.737; in assay [6] it was -1.47. For the same compound, the z-score was -1.83 (inactive) in [7]; -0.187 in [8]; -1.13 in assay [9]; -0.0475 (inactive) in assay [10]; -0.534 in assay [11]; 0.512 (inactive) in [12]. The z-score in assay [13] was -0.494 (inactive); in assay [15] it was 1.17 (inactive); in [16], -0.841 (inactive); in assay [17], -0.63 (inactive); in assay [18], -0.462 (inactive); in assay [19], -1.03. The composite z-score is 0.128 (inactive) in [14] and 0.359 in assay [20].

Take `CC[C@@H](O[Si](C#C[Si](C(C)C)(C(C)C)C(C)C)(C(C)C)C(C)C)c1cn(Cc2cccc(Cl)c2)nn1`: the z-score in assay [1] was -0.163; in assay [2], -1.25; in [3], 0.0222; in [4], 0.534; in assay [5], 0.0929; in [6], 0.0106. Further, the z-score is -0.00161 (inactive) in [7]; 0.0677 in [8]; -1.25 in assay [9]; 0.359 (inactive) in assay [10]; 0.318 in [11]; 1.42 (inactive) in [12]. Moreover, the z-score in assay [13] was 0.0769 (inactive); in assay [15] it was 0.313 (inactive); in assay [16], 1.33 (inactive); in assay [17], -0.0544 (inactive); in [18], 0.309 (inactive); in assay [19], 0.961. The composite z-score in assay [14] was 0.625 (inactive); in assay [20] it was 0.0583.

For `C=C(C(=O)CC[C@@H](OC(=O)c1cccnc1)c1cccc(OCCO)c1)C(C)C`, the z-score was 0.281 in [1]; 0.568 in [2]; 1.19 in assay [3]; -1.27 in assay [4]; -0.855 in assay [5]; -0.0539 in assay [6]. In addition, the z-score in assay [7] is -0.227 (inactive); in assay [8], -0.706; in assay [9] it was -0.928; in [10], 0.508 (inactive); in assay [11], 0.38; in assay [12] it was -0.58 (inactive). In addition, the z-score in [13] is -0.667 (inactive); in [15], 0.33 (inactive); in [16] it was -1.3 (inactive); in [17], 0.863 (inactive); in assay [18] it was 0.816 (inactive); in [19] it was -1.34. Further, the composite z-score is -1.33 (inactive) in [14] and 0.127 in [20].

As to `COC(=O)[C@@]1(Cc2ccc(F)cc2)[C@H]2c3cc(C(=O)N4CCCC4)n(C[C@H](O)CO)c3C[C@H]2CN1C(=O)c1ccccc1`, the z-score was -1.21 in assay [1]; 0.24 in assay [2]; -0.674 in [3]; -0.26 in assay [4]; -1.07 in assay [5]; -0.438 in [6]. Also, the z-score was -1.11 (inactive) in [7]; -0.663 in [8]; -0.371 in assay [9]; 0.467 (inactive) in assay [10]; -0.462 in assay [11]; 0.897 (inactive) in assay [12]. Besides, the z-score in [13] is -0.765 (inactive); in [15] it was 0.812 (inactive); in [16], -0.108 (inactive); in assay [17], -0.645 (inactive); in [18] it was -0.0414 (inactive); in assay [19], -0.797. In addition, the composite z-score is -0.323 (inactive) in assay [14] and 0.0811 in assay [20].

With `CC(=O)NCCCC[C@@H]1NC(=O)[C@H]2C[C@@H](C(=O)O)[C@@H](c3cccc(OCCO)c3)N2C1=O`, the z-score in [1] is -0.103; in [2], -0.349; in [3] it was 0.276; in assay [4], 0.34; in assay [5], 0.928; in assay [6], 0.0103. The z-score was -0.55 (inactive) in assay [7]; -0.809 in [8]; -0.401 in [9]; 0.354 (inactive) in assay [10]; -0.7 in [11]; -0.757 (inactive) in assay [12]. The z-score is 0.441 (inactive) in assay [13]; 0.118 (inactive) in assay [15]; -0.587 (inactive) in assay [16]; -0.33 (inactive) in [17]; 0.0133 (inactive) in [18]; -0.0778 in assay [19]. The composite z-score in [14] was -0.969 (inactive); in assay [20] it was -0.138.

The values above are taken from PubChem BioAssay.
